17 molecules from PubChem BioAssay AID485284 (NMMLSC, 2010) can be followed below.

Results with a measured potency or affinity are listed apart.

The test in a line: inhibitors of CD8+ T cell–vesicle binding, dose response, mouse 2C CD8+ T cells, flow cytometry (AID 485284).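 Also: drosophila derived vesicles carrying Ld MHC with QL9 peptide plus B7-1 and ICAM-1; vesicle binding seen as anti-B7-1 PE fluorescence on CD8 gated cells.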 To be noted: 2C mouse CD8+ T cell-exosome binding; at 45 µM (top of the series).
Regarding `COc1ccc([C@H]2CC(=O)C=C(c3ccc4c5c(cccc35)CC4)C2)cc1`, the binding remaining, % of control is 119%.

Consider `COc1ccc(CC(=O)OCC(=O)N2CCN(S(=O)(=O)c3ccc(C)cc3C)CC2)cc1`, for which the binding remaining, % of control amounted to 102%. Then `COc1ccc(-c2cc(CNS(=O)(=O)c3ccc(NC(C)=O)cc3)on2)cc1`, with 101%. Then `COc1ccc([C@H]2CC(=O)C=C(/C=C/c3ccccc3)C2)cc1`, with 52.1%; and `CCCNC(=O)CN1CCN(S(=O)(=O)c2ccc(Br)s2)CC1`, with 100%; and `COc1ccc(NC(=O)CC2C(=O)N(Cc3ccccc3)C(=S)N2CCN2CCOCC2)cc1` (configuration not stated), with 106%.

Regarding `COc1ccc(NC(=O)CSCC(=O)Nc2cccc(S(=O)(=O)N3CCCCCC3)c2)cc1`, the binding remaining, % of control turned out to be 44.4%. In the case of `CCOc1ccc(NC(=O)CN(C)C(=O)C2CC(=O)N(Cc3ccco3)C2)cc1OCC` (configuration not stated) it was 145%. In the case of `O=C(OCC(=O)N1CCN(C(=O)c2ccco2)CC1)c1ccccc1Cc1ccccc1` it was 73%; in that of `O=C1CC(c2nc3ccccc3[nH]2)CN1Cc1ccccc1` (configuration not stated), 207%; in that of `CCN(CC)C(=O)N1CCN(S(=O)(=O)c2ccc(C)cc2)CC1`, 112%. Then `CCCc1cc(=O)[nH]c(SCC(=O)N2c3ccccc3CC2C)n1` (configuration not stated), with 126%; and `CCOC(=O)c1cn(CC)c2cc(Cl)c([N+](=O)[O-])cc2c1=O`, with 128%; and `CC1=C/C(=C(\c2ccc(O)c(C)c2)c2ccccc2S(=O)(=O)O)C=CC1=O`, with 138%. In the case of `COc1ccc(CN2C(=O)C(C)Nc3ncnc(N4CCN(c5ccccn5)CC4)c32)cc1` (configuration not stated), the binding remaining, % of control came out at 22%. As for `O=C(NCC1CCCCC1)c1ccc(Cl)c(S(=O)(=O)N2CCOCC2)c1`, the binding remaining, % of control came to 111%. In the case of `O=C(COC(=O)C1(c2cccc(F)c2)CCCC1)NCc1ccc2c(c1)OCO2`, the binding remaining, % of control came to 72.1%.
